Data taken from the supplement of paper PMC11732987, “Enantioselective OTUD7B fragment discovery through chemoproteomics screening and high-throughput optimisation” (Communications Chemistry, 2025).

Legend:
Experiment in all cases: log2 ratio of Biotin-Ahx-Ub-VS probe labelling (compound/DMSO); higher = less target engagement, active = hit call of the paper (q ≤ 0.05, log2 ratio ≤ -1)
Conditions in all cases: treatment time: 3 h
[1] = compound: CCC1N(CCc2sccc12)C(=O)CCl
In short: (§1)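 Compound at 50 or 200 µM, or DMSO, was applied for 3 h in triplicate to HEK293T lysate (495 µg per sample, Tris/CHAPS/IGEPAL buffer with protease inhibitors), after which Biotin-Ahx-Ub-VS was added at 0.5 µM final for 1 h. The labelled DUBs were pulled down with NeutrAvidin, digested with LysC and trypsin, and run by diaPASEF LC-MS/MS. Ratios are averaged base-two logs of compound over DMSO from median-normalised label-free quantities by unpaired t-test, counting only proteins with at least 2 unique peptides.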

[2] = compound: CN1c2ccccc2C(CS1(=O)=O)NC(=O)CCl
In short: as §1

[3] = compound: Cl.ClCC(=O)N1CCc2ncncc2C1
In short: as §1

[4] = compound: Cl.Cn1ncc2C(CCCc12)NC(=O)CCl
In short: as §1

[5] = compound: ClCC(=O)NC1CCOc2ccccc12
In short: as §1

[6] = compound: ClCC(=O)NC1CCCc2ccccc12
In short: (§2)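 Each value is an average ratio of compound to vehicle, calculated by unpaired t-test. Lysate from HEK293T cells (495 µg per sample) was incubated in triplicate with compound over a concentration range or vehicle for 3 h and then with Biotin-Ahx-Ub-VS (0.5 µM final) for 1 h. Probe-labelled deubiquitinases were captured on NeutrAvidin, digested and run by diaPASEF LC-MS/MS, with Spectronaut label-free quantities normalised to the global median. Ratios are log2, and only proteins with at least two unique peptides were used.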

[7] = compound: ClCC(=O)N[C@@H]1CCCc2ccccc12
In short: as §2

[8] = compound: ClCC(=O)N[C@H]1CCCc2ccccc12
In short: as §2

[9] = compound: CCC1N(CCc2cc(OC)c(Cl)cc12)C(=O)CCl
In short: as §1

[10] = compound: CCCC1N(CCc2cc(OC)c(OC)cc12)C(=O)CCl
In short: as §1

[11] = compound: CN(Cc1cccc(Br)c1)C(=O)CCl
In short: as §1

[12] = compound: CN(Cc1cccc(OCc2ccccc2C)c1)C(=O)CCl
In short: as §1

[13] = compound: CN(Cc1ccccc1)C(=O)CCl
In short: as §1

[14] = compound: COc1ccc(CN(C)C(=O)CCl)cc1
In short: as §1

[15] = compound: COc1cccc(CN(CCCc2ccccc2)C(=O)CCl)c1
In short: as §1

[16] = compound: ClCC(=O)N1CCc2cc(Cl)c(Cl)cc2C1
In short: as §1

[17] = compound: ClCC(=O)N1CCc2nc(ncc2C1)-c1ccccc1
In short: as §1

[18] = compound: ClCC(=O)N1CCc2nocc2C1
In short: as §1

[19] = compound: ClCC(=O)N1CCc2scc(Br)c2C1
In short: as §1

[20] = compound: ClCC(=O)NC(C1CCCC1)c1cccs1
In short: as §1

Measured: log2 ratio of Biotin-Ahx-Ub-VS probe labelling

PSMD7 (UniProt P51665)
Sequence of UniProt P51665 (P51665 whole entry): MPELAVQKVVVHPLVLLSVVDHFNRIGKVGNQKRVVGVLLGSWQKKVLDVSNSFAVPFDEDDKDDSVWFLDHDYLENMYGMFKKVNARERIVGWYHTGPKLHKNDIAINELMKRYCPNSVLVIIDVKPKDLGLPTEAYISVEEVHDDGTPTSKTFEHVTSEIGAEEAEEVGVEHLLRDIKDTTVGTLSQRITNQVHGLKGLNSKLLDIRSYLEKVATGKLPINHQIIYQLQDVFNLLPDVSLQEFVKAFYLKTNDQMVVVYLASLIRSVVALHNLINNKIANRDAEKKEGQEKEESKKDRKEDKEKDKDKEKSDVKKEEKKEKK
inactive: [1]; compound concentration: 50uM 0.0196 | [1]; compound concentration: 200uM -0.639 | [2]; compound concentration: 50uM -1.31 | [2]; compound concentration: 200uM 0.533 | [3]; compound concentration: 50uM -3.61 | [3]; compound concentration: 200uM 0.0399 | [4]; compound concentration: 50uM 0.173 | [4]; compound concentration: 200uM 0.483 | [5]; compound concentration: 50uM 1.07 | [5]; compound concentration: 200uM 1 | [6]; compound concentration: 0.78uM -0.113 | [6]; compound concentration: 1.56uM -0.191 | [6]; compound concentration: 3.13uM -0.247 | [6]; compound concentration: 6.25uM -0.311 | [6]; compound concentration: 12.5uM -0.243 | [6]; compound concentration: 25uM -0.439 | [6]; compound concentration: 50uM -0.166 | [6]; compound concentration: 100uM 0.0296 | [6]; compound concentration: 200uM -0.486 | [7]; compound concentration: 0.78uM -0.113 | [7]; compound concentration: 1.56uM 0.319 | [7]; compound concentration: 3.13uM 0.0163 | [7]; compound concentration: 6.25uM -0.0645 | [7]; compound concentration: 12.5uM 0.0151 | [7]; compound concentration: 25uM 0.0566 | [7]; compound concentration: 50uM -0.252 | [7]; compound concentration: 100uM 0.0397 | [7]; compound concentration: 200uM 0.357 | [8]; compound concentration: 0.78uM 0.0931 | [8]; compound concentration: 1.56uM 0.0292 | [8]; compound concentration: 3.13uM 0.0943 | [8]; compound concentration: 6.25uM -0.111 | [8]; compound concentration: 12.5uM -0.00799 | [8]; compound concentration: 25uM -0.0922 | [8]; compound concentration: 50uM 0.0424 | [8]; compound concentration: 100uM -0.132 | [8]; compound concentration: 200uM -0.169 | [9]; compound concentration: 50uM 0.122 | [9]; compound concentration: 200uM 1.79 | [10]; compound concentration: 50uM 0.742 | [10]; compound concentration: 200uM 0.149 | [11]; compound concentration: 50uM -1.92 | [11]; compound concentration: 200uM 0.377 | [12]; compound concentration: 50uM 0.204 | [12]; compound concentration: 200uM -0.694 | [13]; compound concentration: 50uM 0.305 | [13]; compound concentration: 200uM 1.21 | [14]; compound concentration: 50uM -0.346 | [14]; compound concentration: 200uM 2.6 | [15]; compound concentration: 50uM 0.459 | [15]; compound concentration: 200uM 0.335 | [16]; compound concentration: 50uM -1.17 | [16]; compound concentration: 200uM 0.126 | [17]; compound concentration: 50uM -0.153 | [17]; compound concentration: 200uM 0.514 | [18]; compound concentration: 50uM 0.812 | [18]; compound concentration: 200uM 0.83 | [19]; compound concentration: 50uM 0.689 | [19]; compound concentration: 200uM 0.149 | [20]; compound concentration: 50uM 0.0697 | [20]; compound concentration: 200uM 0.463

USP47 (UniProt Q96K76)
Sequence of UniProt Q96K76 (Q96K76 whole entry): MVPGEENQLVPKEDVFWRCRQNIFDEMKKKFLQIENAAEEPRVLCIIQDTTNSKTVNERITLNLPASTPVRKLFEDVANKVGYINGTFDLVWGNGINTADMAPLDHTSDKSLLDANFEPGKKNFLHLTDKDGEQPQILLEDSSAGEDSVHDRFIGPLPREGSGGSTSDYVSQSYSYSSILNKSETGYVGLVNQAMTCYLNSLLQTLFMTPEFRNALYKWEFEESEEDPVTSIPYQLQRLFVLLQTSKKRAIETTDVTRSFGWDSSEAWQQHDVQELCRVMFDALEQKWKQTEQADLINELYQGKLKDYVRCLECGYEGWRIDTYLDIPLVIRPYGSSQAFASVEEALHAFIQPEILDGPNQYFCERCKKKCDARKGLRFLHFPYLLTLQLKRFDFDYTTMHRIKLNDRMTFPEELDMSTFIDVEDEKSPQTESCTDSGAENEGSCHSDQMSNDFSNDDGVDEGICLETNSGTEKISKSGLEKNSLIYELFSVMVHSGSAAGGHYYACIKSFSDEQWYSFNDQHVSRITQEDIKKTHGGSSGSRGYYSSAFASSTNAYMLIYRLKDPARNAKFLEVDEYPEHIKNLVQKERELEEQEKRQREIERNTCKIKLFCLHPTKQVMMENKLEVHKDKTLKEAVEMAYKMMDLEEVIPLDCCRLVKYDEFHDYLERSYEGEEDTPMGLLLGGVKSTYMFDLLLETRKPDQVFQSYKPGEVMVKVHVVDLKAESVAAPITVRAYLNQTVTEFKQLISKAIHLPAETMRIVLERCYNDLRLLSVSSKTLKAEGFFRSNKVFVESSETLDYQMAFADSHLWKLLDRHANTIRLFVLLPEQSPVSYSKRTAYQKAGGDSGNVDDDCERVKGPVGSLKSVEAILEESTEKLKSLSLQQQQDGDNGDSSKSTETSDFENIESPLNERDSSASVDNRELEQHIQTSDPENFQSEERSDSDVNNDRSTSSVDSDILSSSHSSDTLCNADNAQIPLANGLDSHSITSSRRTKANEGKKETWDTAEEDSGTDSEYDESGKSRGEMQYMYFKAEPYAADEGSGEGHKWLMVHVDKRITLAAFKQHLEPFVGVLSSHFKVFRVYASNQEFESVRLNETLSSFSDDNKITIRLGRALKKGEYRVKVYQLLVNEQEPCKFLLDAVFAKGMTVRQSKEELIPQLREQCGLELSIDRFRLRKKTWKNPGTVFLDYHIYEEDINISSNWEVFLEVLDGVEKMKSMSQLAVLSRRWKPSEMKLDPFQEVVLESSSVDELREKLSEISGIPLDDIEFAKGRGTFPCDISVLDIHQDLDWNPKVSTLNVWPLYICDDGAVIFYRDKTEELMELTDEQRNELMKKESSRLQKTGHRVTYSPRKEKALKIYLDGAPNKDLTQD
active: [6]; compound concentration: 3.13uM -1.96 | [6]; compound concentration: 6.25uM -1.31 | [6]; compound concentration: 12.5uM -2.62 | [6]; compound concentration: 25uM -2.65 | [6]; compound concentration: 50uM -1.54 | [6]; compound concentration: 100uM -1.65 | [6]; compound concentration: 200uM -1.87 | [7]; compound concentration: 0.78uM -1.55 | [8]; compound concentration: 6.25uM -1.57 | [8]; compound concentration: 100uM -1.22
inactive: [6]; compound concentration: 0.78uM -0.835 | [6]; compound concentration: 1.56uM -0.97 | [7]; compound concentration: 1.56uM -0.399 | [7]; compound concentration: 3.13uM -0.592 | [7]; compound concentration: 6.25uM -0.585 | [7]; compound concentration: 12.5uM -0.654 | [7]; compound concentration: 25uM -0.26 | [7]; compound concentration: 50uM -0.749 | [7]; compound concentration: 100uM -0.609 | [7]; compound concentration: 200uM 0.134 | [8]; compound concentration: 0.78uM -0.545 | [8]; compound concentration: 1.56uM -0.834 | [8]; compound concentration: 3.13uM -0.514 | [8]; compound concentration: 12.5uM -0.725 | [8]; compound concentration: 25uM -0.536 | [8]; compound concentration: 50uM -0.911 | [8]; compound concentration: 200uM -0.929

YOD1 (UniProt Q5VVQ6)
Sequence of UniProt Q5VVQ6 (Q5VVQ6 whole entry): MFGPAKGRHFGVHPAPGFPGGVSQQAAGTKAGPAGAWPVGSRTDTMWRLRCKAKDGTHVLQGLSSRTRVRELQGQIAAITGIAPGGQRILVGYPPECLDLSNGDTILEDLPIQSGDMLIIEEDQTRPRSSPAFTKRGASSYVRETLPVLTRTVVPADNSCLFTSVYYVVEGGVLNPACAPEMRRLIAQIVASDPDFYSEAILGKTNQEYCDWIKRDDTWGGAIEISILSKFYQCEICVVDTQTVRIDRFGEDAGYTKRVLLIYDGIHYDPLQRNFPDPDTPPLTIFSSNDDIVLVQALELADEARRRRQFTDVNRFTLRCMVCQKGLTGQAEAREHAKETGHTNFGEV
inactive: [1]; compound concentration: 50uM -0.141 | [1]; compound concentration: 200uM -0.171 | [2]; compound concentration: 50uM -0.237 | [2]; compound concentration: 200uM -0.218 | [3]; compound concentration: 50uM -0.0162 | [3]; compound concentration: 200uM -0.45 | [4]; compound concentration: 50uM 0.0347 | [4]; compound concentration: 200uM -0.0749 | [5]; compound concentration: 50uM -0.0482 | [5]; compound concentration: 200uM 0.0949 | [6]; compound concentration: 0.78uM -0.286 | [6]; compound concentration: 1.56uM -0.115 | [6]; compound concentration: 3.13uM -0.302 | [6]; compound concentration: 6.25uM -0.266 | [6]; compound concentration: 12.5uM -0.478 | [6]; compound concentration: 25uM -0.333 | [6]; compound concentration: 50uM -0.142 | [6]; compound concentration: 100uM -0.14 | [6]; compound concentration: 200uM -0.258 | [7]; compound concentration: 0.78uM -0.469 | [7]; compound concentration: 1.56uM -0.274 | [7]; compound concentration: 3.13uM -0.434 | [7]; compound concentration: 6.25uM -0.346 | [7]; compound concentration: 12.5uM -0.221 | [7]; compound concentration: 25uM -0.268 | [7]; compound concentration: 50uM -0.264 | [7]; compound concentration: 100uM -0.248 | [7]; compound concentration: 200uM -0.262 | [8]; compound concentration: 0.78uM -0.197 | [8]; compound concentration: 1.56uM -0.309 | [8]; compound concentration: 3.13uM -0.298 | [8]; compound concentration: 6.25uM -0.173 | [8]; compound concentration: 12.5uM -0.186 | [8]; compound concentration: 25uM -0.167 | [8]; compound concentration: 50uM -0.0663 | [8]; compound concentration: 100uM -0.169 | [8]; compound concentration: 200uM -0.282 | [9]; compound concentration: 50uM 0.213 | [9]; compound concentration: 200uM -0.308 | [10]; compound concentration: 50uM -0.12 | [10]; compound concentration: 200uM -0.312 | [11]; compound concentration: 50uM -0.152 | [11]; compound concentration: 200uM 0.742 | [12]; compound concentration: 50uM -0.555 | [12]; compound concentration: 200uM -0.132 | [13]; compound concentration: 50uM -0.391 | [13]; compound concentration: 200uM -0.259 | [14]; compound concentration: 50uM -0.465 | [14]; compound concentration: 200uM -0.288 | [15]; compound concentration: 50uM -0.0608 | [15]; compound concentration: 200uM 0.000762 | [16]; compound concentration: 50uM 0.356 | [16]; compound concentration: 200uM -0.373 | [17]; compound concentration: 50uM 0.102 | [17]; compound concentration: 200uM 0.0411 | [18]; compound concentration: 50uM -0.0213 | [18]; compound concentration: 200uM -0.416 | [19]; compound concentration: 50uM 0.039 | [19]; compound concentration: 200uM -0.482 | [20]; compound concentration: 50uM -0.11 | [20]; compound concentration: 200uM 0.00107
